# This excerpt belongs to a sample that is enriched for hits.
# Pf Dd2 growth = blocks in vitro growth of P. falciparum Dd2 | P. falciparum Dd2 growth, SYBR Green, 72 h | Potency, µM (top dose mostly 28.9 µM), without a hit: at the top dose activity, negative = inhibition, actives largely listed as inhibitors | 120,000 compounds, 4.3% hits; active = well fitted inhibition curve with a large enough effect;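 note: plate controls were DMSO vehicle for no effect and reference drug for full effect; nearly all actives have a fitted effect of over 65% in size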
#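 Readout: SYBR Green fluorescence, 485 nm excitation, 535 nm emission, after ~16 h lysis at 37C. Before that, Dd2-infected red cells (2.5% hematocrit) grew 72 h with compound, 29 uM top final concentration.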
# Starred values were filed as active, the others as inactive; i = inactive; [ ] = another dose, or the depositor's remark. Potency is the fitted concentration of half-maximal effect.
SMILES,Pf Dd2 growth
COC(=O)CCC(=O)N1CCCC(N2CCN(c3cccc(Cl)c3)CC2)C1 (configuration not stated),i
COc1ccc(CN2CC[C@H](c3nc4ccc(C)cc4[nH]3)C2)cc1,i
CN1CCN(CC2(N)CCCCC2)CC1,i
COCc1noc([C@@H]2CN(C(=O)CCc3nc4ccccc4[nH]3)C[C@H]2C(N)=O)n1,-6%
CC(=O)NC[C@H]1OC[C@@H](NC2CCC2)[C@@H]1O,-8%[44.1 µM]
O=C1NC2(CCN(Cc3ccncc3)C2)Oc2ccccc21 (configuration not stated),14%[44.1 µM]
Cc1nc(N2CCCC2)ncc1C(=O)NCc1cccc(Cl)c1,13%
CC(C)Oc1ccc(CN2CCC(CO)(CN3CCCC3)CC2)cc1Cl,13µM*
Cc1nonc1CC(=O)N1CCC(O)(CN2CCOCC2)C(C)(C)C1 (configuration not stated),-15%
COCCn1c(COc2ccc3c(c2)ncn3C)nnc1C1CC(N)C1 (configuration not stated),-17%
CC(=O)Nc1ccc(CN2CCOC[C@H]2c2ncc(-c3ccc(F)cc3F)[nH]2)cc1,i
COc1cccc(CNC(=O)Cn2c(=O)oc3cc(S(=O)(=O)N4CCC(C)CC4)ccc32)c1,-5%
COc1cccc(CN2C(=O)OC3(CCN(Cc4ccc(F)cc4)CC3)C2(C)c2cccnc2)c1 (configuration not stated),0.79µM*
O=C(NC1CCCc2c1[nH]c1ccc(F)cc21)c1cccs1 (configuration not stated),i
O=C(NC1CCN(c2cnn(Cc3ccccc3)c(=O)c2)CC1)c1ccsc1,10µM*
CCc1ccccc1CN1CCC2(CC1)Cc1ccccc1CNC2=O,-9%
OC[C@@H]1CNC[C@H]1C1CCN(Cc2cccc(C(F)(F)F)c2)CC1,i
O=C(NCc1ccc(Cl)cc1)c1cc2ccc3cccnc3c2[nH]1,-17%
C[S+](=O)([O-])N1CC2(CCN(C3COC3)CC2)Cc2ccccc21,10%
Cn1c(N2CCN(C(=O)Cn3nc4c(cc3=O)CCCCC4)CC2)nc2ccccc21,-18%
CCc1cnc(N)nc1N1CCC(N2CCOCC2)CC1,-16%
Cc1cccc(NC(=O)c2c(Br)sc3c2CCCC3)c1,i
CCn1ccc2sc(C)c(C(=O)O)c2c1=O,-9%
COCCO[C@H]1C(=O)N(C2CCN(Cc3ccc(C#N)cc3)CC2)[C@H]1c1ccncc1,3%
CCOc1ccc(OCC)c(NC(=O)c2cc3n(n2)CC(c2ccc(Cl)cc2)OC3)c1 (configuration not stated),-1%
SMILES,Pf Dd2 growth
CC1(C)[C@H](Cc2cc(COc3ccccc3)on2)C[C@@H]1NC1CCOCC1,10µM*
CC1(C(=O)N2CCCC2)CCCc2cnc(Nc3ccccc3)nc21 (configuration not stated),-5%[44.1 µM]
COCc1cc(CC2(NCc3ccccc3F)COC2)no1,24%[44.1 µM]
COc1ccccc1C(=O)N1CCC2(CC1)N(C)C(=O)CS2(=O)=O,1%
CN1c2cc(C(=O)N3CCN(c4ccccc4Cl)CC3)ccc2C(=O)N2CCCCC21 (configuration not stated),6.3µM*
CCN(CC)CCNC(=O)C1CCCN(c2nnc(C)c3c(C)n(-c4ccc(Cl)cc4)nc23)C1 (configuration not stated),11µM*
COc1ccc(-c2nc3ccccc3o2)cc1NC(=O)COc1cc(C)cc(C)c1,i
Fc1ccc(-c2cnc([C@@H]3COCCN3Cc3ncc[nH]3)[nH]2)cc1,i
CCOC(=O)C1CCN(C(=O)c2cc(-c3ccncc3)cn2Cc2ccccc2C)CC1,6.3µM*
Clc1ccc(-c2cnc([C@@H]3COCCN3C3CCCCC3)[nH]2)cc1,-27%[44.1 µM]
COCCC(=O)N1CCCN(S(=O)(=O)c2ccccc2)CCC(=O)NCC1,12%
O=C1c2ccccc2CN1C1CCN(Cc2ccc(F)cc2)CC1,14%
O=C(c1ccoc1)N1CCCC(c2noc(COc3ccccc3)n2)C1 (configuration not stated),7%
CC(Cc1cnccn1)NC(=O)c1ccc2nc(-c3ccc(F)cc3)cn2c1 (configuration not stated),-17%
O=C(CCc1nc2ccccc2s1)N1CCN(C(=O)N2CC3CC(C2)[C@H]2CCCC(=O)N2C3)CC1 (some centres not stated),-9%
CSc1cccc(NC(=O)N[C@H]2CCN3C(=O)[C@H](CC4CCCCC4)NC(=O)[C@@H]3C2)c1,i
CNC(=O)N1CC(c2noc(C3CCCN3C(=O)c3ccc(C)s3)n2)C1 (configuration not stated),-12%
COc1nc2c(cc1CNC(=O)Cn1ccc(C)n1)C(=O)N(C1CCCC1)C2,-6%
O=C(O)c1ccc(CN2Cc3[nH]cnc3C[C@H]2C(=O)NCc2ccco2)cc1,4%[44.1 µM]
CC(C)N1C(=O)C2(CCCC2)C1C(=O)NCc1ccc(N2CCOCC2)cc1 (configuration not stated),6%
CC(C)CCN1CCNC(=O)C1CC(=O)N(C)Cc1nncn1C(C)C (configuration not stated),-8%
CCCN(CCC)C(=O)C1CCCN(S(=O)(=O)c2cc(Br)cc3c2N(C(=O)CC)CC3)C1 (configuration not stated),-21%
CCOC(=O)N1CCN(C(=O)Cn2ncc3c4ccccc4n(Cc4ccc(F)cc4)c3c2=O)CC1,10µM*
Cc1cccc(CN2C(=O)c3ccccc3S(=O)(=O)c3ccc(C(=O)NC4CCCCC4)cc32)c1,-4%
CN1CCC(N[C@@H]2CO[C@H](CNC(=O)Nc3ccccc3)[C@H]2O)CC1,19%[44.1 µM]
SMILES,Pf Dd2 growth
COc1cc(C(=O)N2CCCC2c2nonc2C)ccc1OC1CCN(C(C)=O)CC1 (configuration not stated),-19%
O=C1CCN(Cc2ccncc2)CCCC(c2nc(-c3cccnc3)no2)CCN1 (configuration not stated),-15%
COCCN1CC(Cc2cccc(-c3nnc(C)s3)c2)CC1=O (configuration not stated),-9%
CC(C)=CCn1c(-c2cc(C)oc2C)cn2cc(C(=O)N(C)CC(C)C)nc2c1=O,11µM*
COc1ccc(-n2nc(C3CCN(Cc4cccn4C)CC3)[nH]c2=O)cc1,13µM*
Cc1ccc(C)c(N2CCN(C(=O)C(CC(C)C)NS(=O)(=O)c3ccc4nc(C)sc4c3)CC2)c1 (configuration not stated),7.9µM*
O=C(NCC(c1cccnc1)N1CCOCC1)C(=O)Nc1cccc(Cl)c1 (configuration not stated),-15%
Cc1ccc(C(=O)NC2CCN(c3cc(-c4ccc(F)cc4)[nH]n3)C2)cc1C (configuration not stated),13µM*
CCN1Cc2ccccc2NC(=O)C12CCNC2 (configuration not stated),-19%
Cc1cn2nc(C(=O)NCCc3ccc(S(N)(=O)=O)cc3)cc2c(N2CCCC2)n1,22%
O=C(c1ccc(F)cc1)N1CCC2(CC1)CC(N(Cc1ccccc1)C1CC1)CCO2 (configuration not stated),-10%
COCCN1C(=O)c2cccn2CC1CNC(=O)c1[nH]nc2c1COc1ccccc1-2 (configuration not stated),-5%
Cc1ccc(NC(=O)N2CC3CC(C2)[C@H]2CCCC(=O)N2C3)cc1 (some centres not stated),10%
COc1ccc(C(=O)NCc2ccnc3[nH]ccc23)cc1,-8%[44.1 µM]
NC(=O)c1cccc(CN2CCC3(CC2)Cc2ccccc2N(C(=O)c2ccc(Cl)cc2)C3)c1,11µM*
CC(C)Cc1cc(C[C@@H]2C[C@H](NC(=O)C3CCC3)C2(C)C)no1,i

# High-throughput results from PubChem.
